# Compound activity (PubChem)
# In the library only some 5.3% were active in any assay of this set; here they are far more common.
# FMDV inh: foot and mouth disease virus antiviral activity. FMDV antiviral cell-based qHTS. Potency, µM (top dose mostly 57.9 µM), inactives show at the top dose activity change, negative = inhibition, hits mostly inhibitors. 410,000 compounds, 1.2% hits; calls by dose curve; tested in HEK293T cells; further: read-out not given here; nearly all actives have a fitted effect of over 45% in size
# MARV entry inh: Marburg virus entry inhibition | Marburg virus pseudotyped entry inhibition, cell reporter | Potency, µM (top dose mostly 37.8 µM), without a hit: at the top dose activity change, negative = inhibition, hits mostly inhibitors | 300,000 compounds, 1.8% hits; calls by dose curve; tested in HEK293 cells
# HCV inh: blocks hepatitis C virus; Huh7.5.1 HCVcc-Cre infection, luciferase reporter, 44 h; Potency, µM (titrated, usually from 41.8 µM), without a hit: top-dose activity change, negative = inhibition, most hits filed as inhibitors; 340,000 compounds, 3.4% hits; AID 651820; active means well fitted inhibition curve with a large enough effect; inconclusive means small, poorly fitted or top-dose-only effect, or another doubt; inactive means no such curve, though single readings can be large or run the other way
#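 HCVcc-Cre virus at an moi near 0.5 was added right after compound to cells cultured 4 h from seeding (1,000 cells/well). Luciferase activity was determined 44 h later, 15 min after substrate addition at RT.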
# Vaccinia Venus: vaccinia inhibition (Venus reporter). Vaccinia virus Venus reporter expression, fluorescence. Potency, µM (titrated, usually from 36.5 µM), without a hit: top-dose activity change, negative = inhibition, usual class: inhibitors. 330,000 compounds, 0.46% hits. AID 720580; calls by dose curve; tested in A549 cells; further: nearly all actives have a fitted effect of over 30% in size
# VACV mCherry inh: inhibitors of vaccinia virus infection (mCherry reporter signal); Vaccinia virus mCherry reporter infection, fluorescence; Potency, µM (series often up to 36.5 µM), for the others: at the top dose activity change, negative = inhibition, actives largely listed as inhibitors; 310,000 compounds, 0.63% hits; calls by dose curve; tested in A549 cells; further: nearly all actives have a fitted effect of over 35% in size
# Lassa entry inh: inhibitors of Lassa virus binding or cell entry. Lassa virus pseudotype entry inhibition, cell reporter. Potency, µM (titrated, usually from 37.9 µM), for inactives: at the top dose activity change, negative = inhibition, usual class: inhibitors. 300,000 compounds, 1.2% hits. AID 540256; calls by dose curve; tested in HEK293 cells; further: nearly all actives have a fitted effect of over 50% in size
# * marks the source's active call; other numbers are inactive results; i = inactive; ? = inconclusive; nt = no result shown; ! = a repeat was not active; [ ] = remark or other dose. On the % scale 0 is the no-effect control and ±100 the full control effect; potency means the concentration at half of the fitted maximal effect.
SMILES,FMDV inh,MARV entry inh,HCV inh,Vaccinia Venus,VACV mCherry inh,Lassa entry inh
O=C(c1ccc(S(=O)(=O)N2CCCCCC2)cc1)N1CCC(CN2C(=O)c3cccc4cccc(c34)C2=O)CC1,-29%,?,10µM*,?,nt,?
CC(C)[C@H](NC(=O)c1ccccc1)C(=O)Nc1cccc(S(=O)(=O)N2CCOCC2)c1,8%,2%,6%,-6%,i,-20%
Cc1cnc(C)c(-c2cc(F)cc3c2OC(CNC(=O)Cc2ccccc2C)C3)n1 (centres undefined),-8%,nt,nt,5%,-10%,nt
COCCCNC(=O)C1CCCN(c2nn3cc(-c4ccc(C)cc4)nc3s2)C1 (centres undefined),-1%,nt,nt,1%,-9%,-1%[46.1 µM]
O=C(C1=C[C@@H](c2ccc3c(c2)OCO3)C[C@@H](OCCCCO)O1)N1CCN(Cc2ccc3c(c2)OCO3)CC1,-19%,nt,0.56µM*,-14%,i,nt
COC(=O)C[C@H]1C[C@H]2c3cc(NC(=O)NC4CCCC4)ccc3O[C@H]2[C@@H](CO)O1,0%,nt,nt,-14%,i,nt
CCn1cc(C2=NC(CC(C)C)CO2)c2ccccc21 (centres undefined),19%,-13%,10µM*,?,-21%,15%
COC(=O)c1ccccc1NC(=O)CSc1nnnn1-c1ccc(C)cc1C,32µM*,-24%,-13%,-11%,i,?
Cc1ccc(NC(=O)COC(=O)c2cccc(C)c2[N+](=O)[O-])cc1S(=O)(=O)N1CCCCC1,?,nt,-4%,nt,nt,nt
Cc1ccc2cc(C#N)c(NCCNC(=S)NCCCN(C)C)nc2c1C,-22%,nt,?,13µM*,?,nt
O=C(CN1CCN(C(=O)c2ccc(-c3nc4ccccc4s3)o2)CC1)Nc1ccc(F)cc1,?,nt,13µM*,nt,nt,nt
O=c1cc(N2CCCCC2)c(-c2ccccc2)nn1Cc1c(Cl)cccc1Cl,?,?,?,?,?,13µM*
N#CC1(C#N)CC(C=O)=C(N)C1(C#N)CC(=O)C12CC3CC(CC(C3)C1)C2 (centres undefined),22µM*,?,8%,-2%,i,?
C/C=C(/CCC1NCCc2c1[nH]c1ccccc21)[Si](C)(C)C (centres undefined),28µM*,?,?,?,-28%,?
Nc1ccc(/C=C/c2nc3ccccc3s2)cc1,nt,nt,nt,28%,-10%,nt
O=C1/C(=C/c2ccncc2)Cc2ccccc21,3%,nt,20%,-2%,i,nt
O=C(NCCc1ccccc1)c1cc(Sc2ccc(F)cc2F)nc2ccccc12,-17%,nt,nt,-15%,-2%,-18%[46.1 µM]
O=C(Nc1ccccc1)C1=C[C@@H](c2csc3ccccc23)C[C@@H](OCc2ccc(CO)cc2)O1,-10%,nt,0.32µM*,?,-15%,nt
COc1ccc2cc([C@@H](C)C(=O)O)ccc2c1,2.2µM*,nt,32%,-15%,-13%,nt
Cc1ccc(C(NC(=O)NC(C)c2ccccc2)C(Cl)(Cl)Cl)cc1F (centres undefined),?,?,10µM*,?,22µM*,?
Cc1cc2oc(=O)cc(C)c2c2occ(-c3ccc(Cl)cc3)c12,-10%,1%[46.1 µM],nt,7%,10%,10%[46.1 µM]
O=c1c(-c2cc(F)cc(F)c2)nc2cnc(N3CCOCC3)nc2n1-c1ccccc1,-11%,nt,nt,nt,nt,nt
CC12C=CC(=O)C=C1CCC1C2C(=O)CC2(C)C(=O)CCC12 (centres undefined),?,12%,22%,1%,i,-2%
COc1ccc2c(c1)C(NC(C)=O)CCc1cc(OC)c(OC)c(OC)c1-2 (centres undefined),-17%,?,-9%,?,-10%,?
Cc1ncc(N=Nc2ccc(F)cc2)c(-c2ccc(Cl)cc2)n1,-17%,6%,9%,-7%,nt,3%
SMILES,FMDV inh,MARV entry inh,HCV inh,Vaccinia Venus,VACV mCherry inh,Lassa entry inh
COc1ccc(/C=N/NC(=O)c2ccn[nH]2)cc1Cn1cc([N+](=O)[O-])cn1,23%,7%[46.1 µM],6%,-5%,i,6%
O=S1(=O)C=C(Sc2nc3ccccc3s2)c2ccccc21,5µM*,3.7µM*,5µM*,?,14µM*,?
O=C(c1cccnc1)C1CCCN(Cc2ccc3c(c2)CN(C(=O)c2ccc4[nH]ccc4c2)CCO3)C1 (centres undefined),-10%,nt,nt,10%,-2%,nt
O=C([C@@H]1C[C@@H](Sc2nc3ccccc3[nH]2)CN1Cc1c(F)cccc1F)N1CCOCC1,-14%,nt,nt,-13%,-4%,nt
CC(C)(C)NC(=O)CN1CCN(C(=O)CCl)CC1,?,?,-26%,2.5µM*,?,?
O=C(NC1CCCc2ccccc21)c1n[nH]c(=O)c2ccccc12 (centres undefined),-7%,-23%[46.1 µM],22µM*,-10%,-10%,-6%
CCOc1ccccc1NC(=O)Nc1cccc(NC(C)=O)c1,-12%,6%[46.1 µM],?,-22%,i,-13%[46.1 µM]
O=C(Nc1nc(-c2ccccn2)cs1)c1ccc(Cl)s1,-8%,nt,?,?,3.2µM*,nt
O=C(COc1ccc(Cl)cc1)NCCc1csc(-c2ccc(F)cc2)n1,-5%,nt,nt,2%,-9%,17%[46.1 µM]
Cc1cc(Nc2ccccc2)nc(-c2ccccc2O)n1,9%,2%,0.63µM*,?,nt,8%
Cc1ccc2ccc3ccc(C)nc3c2n1,-24%,nt,0.32µM*,-17%,-23%,nt
C=CCn1c(Sc2ncc([N+](=O)[O-])s2)n[nH]c1=O,?,?,6.3µM*,0%,-14%,?
CC(=O)NC1=C(N2CC2C)C(=O)C(NC(C)=O)=C(N2CC2C)C1=O (centres undefined),2%,-8%,-23%,-11%,0%,-12%
Cc1cnc(C)c(N2CCN(Cc3nc(-c4ccc(C)o4)oc3C)CC2)n1,-5%,-15%[46.1 µM],-4%,-10%,-13%,8%
Cc1ccc(S(=O)(=O)/N=C(\CN2CCOCC2)N2CCCC2)cc1,nt,0%,2%,-11%,-16%,17%
O=C1c2ccccc2NC(c2cn[nH]c2-c2ccc(Cl)cc2)N1O (centres undefined),14µM*,?,?,-18%,?,?
CN(C)c1cccc(C(=O)Nc2ccc(-c3nc4ccccc4s3)cc2)c1,?,nt,nt,-21%,-9%,-21%[46.1 µM]
CCOC(=O)c1c(NC(=O)CN2CCCCC2)sc(CN(C)C)c1-c1ccccc1,-19%,?,22µM*,-16%,i,?
C=C1C(=O)C2=CC1CCC(=O)C1(C)CCC(OC(C)=O)C(C)(C)C1CC2O (centres undefined),7.9µM*,?,11µM*,4µM*,2.5µM*,13µM*
Cc1ccc(S(=O)(=O)N2CCCC2CNC(=O)C(=O)Nc2ccc(F)cc2)cc1 (centres undefined),9%,-29%,?,?,?,5µM*
CCc1c(C2CC2)ncn1Cc1cccc(-c2ccccc2)c1,?,nt,nt,-22%,-7%,nt
CC(=O)Nc1ccc(NC(=O)c2cc(-c3cc(C)cc(C)c3O)n[nH]2)cc1,-30%,nt,8.9µM*,nt,nt,nt
O=[N+]([O-])c1cc(CN2CCCC2)c2cccnc2c1O,-1%,-9%,11%,-8%,-16%,-1%
Cc1ccc(N(CC(O)Cn2c3ccccc3c3ccccc32)S(=O)(=O)c2ccc(F)cc2)cc1 (centres undefined),?,?,nt,-3%[7.34 µM],-1%[7.34 µM],-19%[46.1 µM]
CCN(CC)c1ccc2nc3c(=O)n(C)c(=O)n(C)c3nc2c1,-12%,?,nt,i,40%,-20%[46.1 µM]
